Assay [1] in a line: Cell Viability - LYMP2-001 (AID 921).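 Note: cells exposed to compound for 24 h at 37 °C; nearly all actives have a fitted effect of over 70% in size.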 The note with it: LYMP2-001 lymphoblastoid cell viability; series mostly up to 92.2 µM. An outline of the steps:
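CellTiter-Glo luminescence (intracellular ATP) after 24 hr compound exposure at 37 C, 2500 lymphoblastoid cells/well in complete medium. AC50 fitted with standard Hill equation; tetraoctylammonium bromide positive control.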

A short description of assay [2]: MultiTox-Fluor Cytotoxicity Assay - LYMP1-001 - Dead Cells (AID 946).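 Note: cells exposed to compound for 16 h.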 The note with it: LYMP1-001 lymphoblastoid cells, dead-cell protease fluorescence; series mostly up to 92.2 µM. An outline of the steps:
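In this qHTS, 15 uM tetraoctylammonium bromide defined 100% and DMSO defined basal activity. Lymphoblastoid cells (LYMP1-001, 2500 per well) received compound for 16 hr at 37 C before a fluorogenic dead-cell substrate readout at 485/520 nm.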

Assay [3] is described as follows: MultiTox-Fluor Cytotoxicity Assay - LYMP1-001 - Live Cells (AID 947). The note with it: LYMP1-001 lymphoblastoid cells, live-cell protease fluorescence viability; series mostly up to 92.2 µM.
A short description of assay [4]: Cell Viability - LYMP1-002 - Assay at 16 hr (AID 948). The note with it: LYMP1-002 lymphoblastoid cell viability; series mostly up to 92.2 µM. The method, boiled down:
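LYMP1-002 human lymphoblastoid cells, 2500/well; 5 hr 37 C; cpd 16 hr 37 C; CellTiter-Glo 30 min RT; luminescence (ATP). Concentration-response, Hill-fit AC50. Pos ctrl tetraoctylammonium bromide.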

The nature of assay [5]: Confirmation and Secondary Assay for Modulators of Hemoglobin Beta Chain Splicing at IVS2 705 locus (AID 930).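 Note: HeLa cells stably expressing the EGFP-705 splicing reporter.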 The note with it: HeLa EGFP-705 splicing reporter, GFP fluorescence, 48 h; series mostly up to 46.1 µM. An outline of the steps:
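HeLa cells stably carrying EGFP interrupted by mutant beta-globin IVS2-705 intron (CMV-driven) were seeded at 500 cells/well, treated next day with compound for 2 days at 37C; corrected splicing restores EGFP, read as total peak GFP intensity per well.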

Assay [6] can be described thus: qHTS Assay for Identification of Small Molecule Agonists for Thrombopoietin (TPO) Signaling Pathway (AID 917). The note with it: TPO signaling pathway reporter cells, agonist qHTS; series mostly up to 38.5 µM. The method, boiled down:
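Activators of TPO signaling were sought in murine Ba/F3 cells transfected with the human receptor, using a luciferase gene driven by the Glycoprotein IIb promoter; 24-hr compound exposure at 37 C alongside 26 pM TPO, in IL-3-free medium.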
On the technique in general: qHTS replaces the single test concentration by a dilution series.

Assay [7] deals with Muscarinic acetylcholine receptor M1 (Rattus norvegicus) (UniProt P08482). Nature of the assay: qHTS Assay for Antagonists of Acetylcholine Muscarinic M1 Receptor: Kinetic Measurement of Intracellular Calcium Response (AID 943).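 Note: Fluo-4 calcium signal as peak divided by basal fluorescence over 4 min; nearly all actives have a fitted effect of over 75% in size.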 The note with it: M1-expressing cells, kinetic intracellular calcium fluorescence; series mostly up to 35.3 µM. An outline of the steps:
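Rat M1-CHO cells, 2000/well, overnight → Fluo-4 no-wash dye with probenecid, 1 h 37C → compound 10 min, room temp → basal read 6 s → carbachol EC80 (100 nM) → 4 min kinetic read; peak/basal.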

Assay [8] has as its target Pyruvate kinase (Leishmania mexicana) (UniProt Q27686). Kind of assay: qHTS Validation Assay for Inhibitors of Leishmania Mexicana Pyruvate Kinase (AID 945). The note with it: purified L. mexicana pyruvate kinase, enzyme activity, E451W mutant enzyme; series mostly up to 57.5 µM. An outline of the steps:
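LmPYK E451W 0.2 nM; 0.5 mM PEP, 0.1 mM ADP, 7 mM MgCl2, 50 mM KCl, imidazole pH 7.2, 0.01% Tween 20, 0.05% BSA; 1 h RT; PKLight luminescence; DMSO-normalized.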

Assay [9] deals with Pyruvate kinase PKM (Homo sapiens) (UniProt P14618). Nature of the assay: qHTS Assay for Activators of Human Muscle Pyruvate Kinase (AID 954; active = well fitted curve in the direction sought with a large enough effect, not every such curve was filed as active). The note with it: purified human muscle pyruvate kinase, luciferase-coupled luminescence, 1 h; series mostly up to 57.5 µM. An outline of the steps: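 Enzyme was run at intermediate activity so both inhibitors and activators could be detected. ATP formed from ADP and PEP by 0.1 nM human PKM2 during a 1 h room-temperature incubation was quantified by coupled luciferase luminescence.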
Chain of Pyruvate kinase PKM (Homo sapiens) (P14618 whole entry, looked up): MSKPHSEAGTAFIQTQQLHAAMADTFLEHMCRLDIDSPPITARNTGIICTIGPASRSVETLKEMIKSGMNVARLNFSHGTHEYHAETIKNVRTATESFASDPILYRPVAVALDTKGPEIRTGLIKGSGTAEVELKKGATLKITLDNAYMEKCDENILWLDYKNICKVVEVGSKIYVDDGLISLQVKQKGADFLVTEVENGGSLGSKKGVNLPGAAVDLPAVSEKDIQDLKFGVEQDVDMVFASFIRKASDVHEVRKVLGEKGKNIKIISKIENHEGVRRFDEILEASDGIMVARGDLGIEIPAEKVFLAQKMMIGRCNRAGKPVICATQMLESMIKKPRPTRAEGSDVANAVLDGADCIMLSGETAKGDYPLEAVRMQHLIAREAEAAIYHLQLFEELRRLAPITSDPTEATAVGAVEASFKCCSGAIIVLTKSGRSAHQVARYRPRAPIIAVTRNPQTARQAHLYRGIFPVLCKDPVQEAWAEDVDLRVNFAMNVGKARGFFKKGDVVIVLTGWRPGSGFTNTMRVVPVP

Assay [10] has as its target Muscarinic acetylcholine receptor M1 (Rattus norvegicus) (UniProt P08482). Nature of the assay: qHTS Assay for Antagonists of Acetylcholine Muscarinic M1 Receptor: Measurement of IP-One Response (AID 944). Note: nearly all actives have a fitted effect of over 75% in size. Note: potency is the fitted concentration of half-maximal effect. The note with it: CHO-M1 cells, IP-One HTRF, antagonist mode; series mostly up to 46.1 µM. An outline of the steps: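 M1-CHO (rat), 2000 cells/well, overnight recovery; cpd 10 min; carbachol EC80 (200 nM), 30 min, HEPES buffer + 50 mM LiCl pH 7.4; IP-One HTRF, Ex 337, Em 620/665 nm.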

Inconclusive results are not listed. Activity calls are given as the source filed them. Unless noted, calls come from the whole dose curve; as a rule, active = well fitted curve in the direction sought with a large enough effect; inconclusive = small, poorly fitted or top-dose-only effect, or another doubt; inactive = no such curve, though single readings can be large; an effect the other way counts as inactive or inconclusive.

Chain of Muscarinic acetylcholine receptor M1 (Rattus norvegicus) (P08482 whole entry, looked up): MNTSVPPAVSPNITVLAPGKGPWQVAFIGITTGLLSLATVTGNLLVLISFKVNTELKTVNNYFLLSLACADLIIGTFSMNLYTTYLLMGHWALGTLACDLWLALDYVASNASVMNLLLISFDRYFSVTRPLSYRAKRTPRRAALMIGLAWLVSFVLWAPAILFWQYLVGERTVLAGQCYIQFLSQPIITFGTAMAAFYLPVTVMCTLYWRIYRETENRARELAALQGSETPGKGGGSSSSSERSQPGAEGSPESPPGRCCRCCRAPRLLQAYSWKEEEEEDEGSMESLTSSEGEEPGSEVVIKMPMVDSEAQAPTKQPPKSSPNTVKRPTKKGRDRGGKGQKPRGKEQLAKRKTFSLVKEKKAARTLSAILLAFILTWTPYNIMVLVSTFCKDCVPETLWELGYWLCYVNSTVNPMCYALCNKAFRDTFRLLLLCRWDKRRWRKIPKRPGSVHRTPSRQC
Chain of Pyruvate kinase (Leishmania mexicana) (Q27686 2-499 E452W): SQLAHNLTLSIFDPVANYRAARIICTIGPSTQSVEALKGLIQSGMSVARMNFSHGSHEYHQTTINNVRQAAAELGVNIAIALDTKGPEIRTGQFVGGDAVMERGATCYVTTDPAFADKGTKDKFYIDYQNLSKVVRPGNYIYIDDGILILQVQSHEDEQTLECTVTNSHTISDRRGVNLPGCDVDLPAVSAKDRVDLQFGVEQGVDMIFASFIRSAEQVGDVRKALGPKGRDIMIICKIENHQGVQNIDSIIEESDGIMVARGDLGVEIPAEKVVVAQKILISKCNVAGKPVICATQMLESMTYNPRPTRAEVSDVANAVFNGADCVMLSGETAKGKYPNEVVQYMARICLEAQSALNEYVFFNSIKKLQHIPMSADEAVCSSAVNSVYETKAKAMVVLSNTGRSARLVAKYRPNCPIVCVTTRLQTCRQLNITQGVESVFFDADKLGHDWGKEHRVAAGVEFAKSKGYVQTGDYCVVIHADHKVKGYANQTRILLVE

With `CC(C)NC(C)C`, the call in assay [1], in assay [2], in assay [3] and in assay [4] was inactive.
As to `O=c1oc2ccccc2c(O)c1Cc1c(O)c2ccccc2oc1=O`, in assay [5], the outcome was inactive.
`O=C(CCCN1CCC2(CC1)C(=O)NCN2c1ccccc1)c1ccc(F)cc1`: the molecule was classed as inactive in assay [6], in assay [5], in assay [7], in [8] and in assay [9].
`CCCCC/C=C\C/C=C\C/C=C\C/C=C\CCCC(=O)NCC(=O)O`: the call in [6], in [7], in assay [8] and in assay [9] was inactive. For the same molecule, the Potency entry in assay [10] is “inactive”.
Take `CNC(C)(C)Cc1ccccc1`: the outcome in assay [5] was inactive.
Turning to `CCC(C)(C)c1ccc(O)cc1`, the molecule was called inactive in assay [1], in assay [2], in assay [3] and in assay [4].
Take `Oc1ccc(Cl)cc1`: the result in [1], in [5], in assay [2], in assay [3] and in assay [4] was inactive.
Turning to `C[C@]1(O)CC[C@H]2[C@@H]3CCC4=CC(=O)CC[C@]4(C)[C@@]3(F)[C@@H](O)C[C@@]21C`, the molecule was classed as inactive in assay [1], in assay [2], in assay [3] and in assay [4].
Consider `NCCc1ccc(O)cc1`, for which the result in assay [6], in [1], in assay [5], in assay [8], in assay [2] and in assay [3] was inactive. Moreover, the call in assay [4] and in [9] was inactive. The Potency result in [10] is “inactive”.
For `Nc1ccccc1C(=O)O`, the molecule was called inactive in assay [1], in [2], in assay [3] and in assay [4].
On to `O=C1c2ccccc2C(=O)c2ccccc21`, for which the outcome in [5] was inactive.
The same measure, in the same setting: the value for `CC(C)(C)NCC(O)c1ccccc1Cl` (configuration not stated) was “inactive”; that for `CC(NC(C)(C)C)C(=O)c1cccc(Cl)c1` (configuration not stated) was “inactive”.
With `C[C@]12CCC(=O)C=C1CC[C@@H]1[C@@H]2CC[C@]2(C)C(=O)CC[C@@H]12`, the molecule was classed as inactive in assay [6], in assay [1], in [7], in [8], in [2] and in assay [3]. Further, the molecule was called inactive in assay [4] and in assay [9]. Further, in [10], the Potency entry was “inactive”.
As for `c1ccc2c(c1)sc1ccccc12`, the outcome in assay [5] was inactive.
Turning to `O=c1[nH]oc2c1CCNC2`, the molecule was called inactive in assay [6], in assay [5], in [7], in assay [8] and in assay [9]. In assay [10], the Potency entry is “inactive”.
On to `COP(=S)(OC)Oc1ccc(SC)c(C)c1`, for which the result in assay [1], in assay [5], in assay [2], in assay [3] and in assay [4] was inactive.
With `NC(=O)CS(=O)C(c1ccccc1)c1ccccc1` (configuration not stated), the outcome in assay [5] was inactive.
Turning to `COC(=O)C(c1ccccc1)C1CCCCN1` (configuration not stated), the call in [1], in [2], in [3] and in [4] was inactive.
In the case of `NC(=O)c1cc([N+](=O)[O-])cc([N+](=O)[O-])c1`, the outcome in assay [5] was inactive.
In the case of `C[C@]12CCC(=O)C=C1CC[C@@H]1[C@@H]2CC[C@@]2(C)[C@H]1CC[C@]2(C)O`, the outcome in assay [1], in assay [3] and in [4] was inactive.
Consider `CN1C[C@H](C(=O)N[C@]2(C)O[C@@]3(O)[C@@H]4CCCN4C(=O)[C@H](Cc4ccccc4)N3C2=O)C=C2c3cccc4[nH]cc(c34)C[C@H]21`, for which the result in assay [1], in [2], in assay [3] and in assay [4] was inactive.
Turning to `COc1cc(OC)c(OC)cc1C=O`, the result in assay [1], in assay [5], in [2] and in assay [4] was inactive.
With `CC(C)N(CCC(C(N)=O)(c1ccccc1)c1ccccn1)C(C)C` (configuration not stated), the molecule was called inactive in [5].
As to `CCOC(=O)CC(SP(=S)(OC)OC)C(=O)OCC` (configuration not stated), the call in assay [1], in [2], in [3] and in assay [4] was inactive.
On to `CCC1(c2ccc(N)cc2)CCC(=O)NC1=O` (configuration not stated), for which the result in assay [5] was inactive.
As for `O=C(O)CCCc1ccc(N(CCCl)CCCl)cc1`, the call in assay [5], in assay [8], in assay [2], in assay [4] and in assay [9] was inactive.
With `CC(C)c1cccc(C(C)C)c1O`, the call in assay [6], in assay [1], in [5], in assay [8], in assay [2] and in assay [3] was inactive. The call in assay [4] and in assay [9] was inactive. The Potency entry in assay [10] was “inactive”.
As to `CC(=O)N1CCN(c2ccc(OC[C@H]3CO[C@](Cn4ccnc4)(c4ccc(Cl)cc4Cl)O3)cc2)CC1`, the Potency in [10] was 8.91 µM (active).
For the molecule `Nc1ccccc1`, the outcome in [1], in assay [2], in [3] and in [4] was inactive.
On to `Clc1ccc(C(c2ccc(Cl)cc2)C(Cl)(Cl)Cl)cc1`, for which the molecule was classed as inactive in [1], in assay [5], in [2], in assay [3] and in assay [4].
On to `CCCC(C)(COC(N)=O)COC(N)=O`, for which the outcome in assay [1], in [2], in [3] and in assay [4] was inactive.
With `CCC1(CC)C(=O)C=CNC1=O`, the molecule was called inactive in [5].
`CCOP(=S)(OCC)Oc1ccc2c(C)c(Cl)c(=O)oc2c1`: the molecule was classed as inactive in assay [5].
Turning to `O=P1(N(CCCl)CCCl)NCCCO1` (configuration not stated), the outcome in assay [6], in assay [1], in [5], in assay [8], in assay [2] and in assay [3] was inactive. For the same molecule, the result in [4] and in assay [9] was inactive.

The values above are taken from PubChem BioAssay (NCATS).
